Assay results as given in PubChem BioAssay AID624342 (National Center for Advancing Translational Sciences (NCATS), 2012).
Activity calls are given as the source filed them. Calls come from the whole dose curve.

Assay: qHTS for Inducers of the Endoplasmic Reticulum Stress Response (ERSR) in Human Glioma: Hit Validation
Details: U87-MG GRP78 promoter luciferase reporter, 16 h
From the text: Primary protein unfolding takes place for many diseases, including diabetes and hypoxia, , and triggers a reaction in the cells called ER stress response (ERSR). ). ERSR is designed as a repair mechanism, but ultimately leads to cell death via apoptosis if conditions triggering protein unfolding persist (1). The molecular clue to ERSR activation is the enhancement of the expression of key molecular chaperones, including the glucose regulated protein (GRP) 78. GRP78 is the main sensor for protein folding and the main actuator of the ERSR. In a collaboration between the Southern Research Institute and the NIH Chemical Genomics Center, a cell based screen was developed that reliably uses GRP78 as a sensor to identify small molecules as inducers of ERSR. In resting conditions, GRP78 binds proteins and acts as a natural repressor. Once unfolded proteins are present in the ER, GRP78 releases some of the repressors and binds to the unfolded proteins. The release of the repressors executes the ERSR program. Using a human glioma cell line in a miniaturized, luminescent format, a high-throughput screen was developed to identify actuators of the ERSR. In this assay, the hits identified from primary screen are re-run using the same protocol. NIH Chemical Genomics Center [NCGC] NIH Molecular Libraries Probe Centers Network [MLPCN] MLPCN Grant: DA031669 Assay Submitter (PI): Maurizio Grimaldi, Southern Research Institute (1) Soboloff, J. and S. A. Berger (2002). "Sustained ER Ca2+ depletion suppresses protein synthesis and induces activation-enhanced cell death in mast cells." J Biol Chem 277(16): 13812-20.
Stable transfected human glioma cell line, U87-MG, are dispensed at density 1000 cells/well into Greiner white solid bottom 1536-well assay plates. […] The assay plates will be incubated for 16 hours and developed by adding appropriate quantities of the Promega Bright Glo reagent. The plates will be incubated at room temperature for 10 minutes prior to being transferred into a ViewLux high-throughput CCD imager (PerkinElmer), wherein end-point measurements of luminescence are acquired.

Potency, active:
CC(=O)N1CCOc2cc(S(=O)(=O)Nc3c(C)cccc3C(C)C)c(Cl)cc21 30 µM
CC(C)Cc1nn2c(=O)cc(COC(=O)CNC(=O)c3ccc(C(C)(C)C)cc3)nc2s1 30 µM
Cc1ccc(-c2cc(NC(=O)C(C)Oc3ccc(C)c(C)c3)on2)cc1 (stereo not drawn) 30 µM
